D1 antagonist: Antagonist of Human D 1 Dopamine Receptor: qHTS | hit rate 3.2% among 360,000 | D(1A) dopamine receptor (Homo sapiens), P21728 | HEK293 TREx D1 cells, calcium flux, dopamine EC80; active compounds read low | activity change, negative = inhibition, % at 10 µM | AID 504652, 2011; in the data active = activity change below about -30%; note: % is set by controls: 0 for no effect and ±100 for the full control effect
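Compound effects on dopamine-evoked calcium signalling were measured in tetracycline-induced HEK293 Trex D1 cells. Dopamine at EC80 followed a 180 s compound pre-read, and fluorescence was tracked kinetically for 180 s more.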
TRHR enhancer: qHTS for Small Molecule Agonists and Allosteric Enhancers of Human TRH Receptor: Primary Screen for Enhancers | Thyrotropin-releasing hormone receptor (Homo sapiens), P34981 | TRHR cells, fluo-8 calcium fluorescence, EC20 TRH enhancement | enhancement, % at 2 µM | hit rate 0.66% among 360,000 | AID 493056, 2011; in the data active = enhancement above about 30%; note: 0% is about no effect
Target sequence (P34981 whole entry, looked up): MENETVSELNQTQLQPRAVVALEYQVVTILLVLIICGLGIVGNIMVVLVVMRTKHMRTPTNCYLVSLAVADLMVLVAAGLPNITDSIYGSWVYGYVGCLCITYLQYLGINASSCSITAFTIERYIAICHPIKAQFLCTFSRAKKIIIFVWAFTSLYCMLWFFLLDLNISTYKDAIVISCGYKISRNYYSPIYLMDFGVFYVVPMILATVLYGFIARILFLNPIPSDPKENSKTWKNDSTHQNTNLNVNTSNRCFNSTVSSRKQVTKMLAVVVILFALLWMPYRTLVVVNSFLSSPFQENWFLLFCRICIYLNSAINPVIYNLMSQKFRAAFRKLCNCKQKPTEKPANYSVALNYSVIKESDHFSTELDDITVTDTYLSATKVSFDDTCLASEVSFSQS
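TRHR-expressing cells loaded with fluo-8 calcium dye were read kinetically (ex 480/em 530) during compound addition, then stimulated with an EC20 of TRH (10 nM final). Enhancement of the Gq-mediated intracellular calcium response was scored.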
TRHR agonist: qHTS for Small Molecule Agonists and Allosteric Enhancers of Human TRH Receptor: Primary Screen for Agonists; activation, % at 2 µM; TRHR cells, calcium flux fluo-8, FDSS agonist mode; hit rate 0.18% among 360,000; AID 493084, 2011; note: 0% is about no effect
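Steps: seed TRHR cells overnight; add fluo-8 no-wash Ca dye, RT 30 min–1.5 h; record 10 s baseline; pin-transfer compounds; monitor fluorescence 1 cycle/s for the agonist window. Calcium increases flag candidate agonists.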
D1 agonist: Allosteric Agonists of the Human D1 Dopamine Receptor: qHTS; D(1A) dopamine receptor (Homo sapiens), P21728; HEK293 T-REx D1 cells, calcium flux, agonist mode; activation, % at 2 µM; hit rate 1% among 360,000; note: 0% is about no effect
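Tetracycline-induced HEK293 TREx D1 cells, force-coupled to calcium signalling, were dye-loaded with a no-wash calcium kit. Compound was pin-added after a 10 s baseline. Fluorescence was read kinetically at 1 cycle/s for 180 s, with calcium rises flagged as agonism.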
D1 PAM: Potentiators of Human D1 Dopamine Receptor: qHTS; D(1A) dopamine receptor (Homo sapiens), P21728; HEK293 TREx D1 cells, calcium flux, dopamine EC20 potentiation; potentiation, % at 10 µM; hit rate 0.036% among 360,000; AID 504651, 2011; in the data active = potentiation above about 30%; note: 0% is about no effect
An asterisk follows results filed as active. Only some compounds are listed: those with a hit (about 4.6% of all), similar ones and a draw of the others. Cut-off read from the data, not from the text of the source, unless noted: active = activation above about 30%; inactive = the rest.

What do the screens show for `Cc1ccc2c(=O)cc(C(=O)Nc3cccc(C(F)(F)F)c3)oc2c1C`?
D1 antagonist: -3; TRHR enhancer: 1; TRHR agonist: 1; D1 agonist: 1; D1 PAM: 2

What do the screens show for `Cc1ccc(-n2c(=O)c3c(C)c(C(=O)N(C)C)sc3n(CC(=O)C(C)(C)C)c2=O)cc1C`?
D1 antagonist: 9; TRHR enhancer: 1; TRHR agonist: 0; D1 agonist: 2; D1 PAM: 3

What do the screens show for `CC(=O)c1cccc(N(CC(=O)NC2CCCC2)C(=O)c2csnn2)c1`?
D1 antagonist: -39*; TRHR enhancer: 2; TRHR agonist: 1; D1 agonist: 10

What do the screens show for `Cc1ccc(C(=O)NC2CCCC2)s1`?
D1 antagonist: -16; TRHR enhancer: 32*; TRHR agonist: 0; D1 agonist: 2; D1 PAM: -8

Results for COC(=O)CNC(=O)CSc1nc2c(sc(=S)n2-c2ccccc2)c(=O)[nH]1 ?
D1 antagonist: -37*; TRHR enhancer: -27; TRHR agonist: 0; D1 agonist: 1; D1 PAM: -6

How did COc1cc(OC)c(OC)cc1/C=C/c1nc2cc3ccccc3cc2c(=O)n1-c1ccc(Cl)cc1 do in these assays?
D1 antagonist: -2; TRHR enhancer: -3; TRHR agonist: 8; D1 agonist: 23; D1 PAM: -3

How did COCCNC(=O)c1cccc(C)c1[N+](=O)[O-] do in these assays?
D1 antagonist: -33*; TRHR enhancer: 2; TRHR agonist: 0; D1 agonist: 1; D1 PAM: 0

Results for Cc1cc(O)c(C(C)C)cc1N=Nc1ccccc1C(=O)O ?
D1 antagonist: -3; TRHR enhancer: 0; TRHR agonist: 0; D1 agonist: 6; D1 PAM: -4

How did CCCC(C(=O)NCC1CCCO1)N(Cc1ccccc1)C(=O)CNS(=O)(=O)c1ccccc1 (configuration not stated) do in these assays?
D1 antagonist: 2; TRHR enhancer: -6; TRHR agonist: 0; D1 agonist: 1; D1 PAM: -2

How did COc1ccccc1/C=C/C(=O)NCC(=O)N/N=C/c1ccc(C)o1 do in these assays?
D1 antagonist: -9; TRHR enhancer: -6; TRHR agonist: 0; D1 agonist: 0; D1 PAM: 2

What do the screens show for `CCOC(=O)c1ccccc1NC(=O)Cn1c(=O)n(CCC(=O)NCc2ccccc2OC)c(=O)c2ccccc21`?
D1 antagonist: -1; TRHR enhancer: -7; TRHR agonist: -2; D1 agonist: 0; D1 PAM: 0

How did COc1cc(-c2noc(C)c2-c2ccc3[nH]ccc3c2)cc(OC)c1OC do in these assays?
D1 antagonist: -18; TRHR enhancer: 1; TRHR agonist: -1; D1 agonist: 7; D1 PAM: 4

Results for CC(CCN1CCN(c2ccccn2)CC1)c1ccccc1 (configuration not stated) ?
D1 antagonist: -28; TRHR enhancer: -1; TRHR agonist: 0; D1 agonist: -2; D1 PAM: -8

Results for COc1cccc(-c2cc(C(F)(F)F)nc(NCCc3ccc(OC)c(OC)c3)n2)c1 ?
D1 antagonist: -53*; TRHR enhancer: -5; TRHR agonist: 1; D1 agonist: 11; D1 PAM: 0

What do the screens show for `CCC(CC)C(=O)Nc1cccc(-c2ccc3nncn3n2)c1`?
D1 antagonist: 5; TRHR enhancer: 31*; TRHR agonist: 5; D1 agonist: 1; D1 PAM: -3

What do the screens show for `N=c1c2c3c(sc2ncn1Cc1ccco1)CCCCC3`?
D1 antagonist: -35*; TRHR enhancer: 6; TRHR agonist: -1; D1 agonist: 14; D1 PAM: -6

How did CC(O)[C@H]1CC[C@H]2[C@@H]3CC[C@H]4C[C@H](O)CC[C@]4(C)[C@H]3[C@H](O)C[C@]12C (some centres not stated) do in these assays?
D1 antagonist: -50*; TRHR enhancer: -4; TRHR agonist: -1; D1 agonist: 72*; D1 PAM: -3

How did Cc1cccc(NC(=O)C2CCN(S(=O)(=O)c3ccc4c(c3)CCCN4C(=O)C3CCC3)CC2)c1 do in these assays?
D1 antagonist: 13; TRHR enhancer: -8; TRHR agonist: -1; D1 agonist: 2; D1 PAM: -6

What do the screens show for `CC(C)N(C(=O)CSc1nc2ccc(Cl)cc2[nH]1)c1ccccc1`?
D1 antagonist: -44*; TRHR enhancer: -1; TRHR agonist: -1; D1 agonist: 20; D1 PAM: 1

What do the screens show for `COc1ccc(CCN(C)C(=S)Nc2ccc(SC(F)F)cc2)cc1OC`?
D1 antagonist: -28; TRHR enhancer: 5; TRHR agonist: 0; D1 agonist: 24; D1 PAM: -7

What do the screens show for `COc1cc(NC(=O)c2ccc(-c3nc(CSc4ccccc4)c(C)o3)cc2)cc(OC)c1`?
D1 antagonist: 14; TRHR enhancer: 6; TRHR agonist: -1; D1 agonist: 11; D1 PAM: -2

What do the screens show for `CC(=O)Cc1nsc(NC(=O)c2ccc(-c3ccc(Cl)cc3Cl)o2)n1`?
D1 antagonist: -31*; TRHR enhancer: 4; TRHR agonist: 0; D1 agonist: 4; D1 PAM: -9

How did Cc1cc(C)nc(-n2nc(C)cc2NC(=O)CNCc2ccccc2)n1 do in these assays?
D1 antagonist: -8; TRHR enhancer: 6; TRHR agonist: 0; D1 agonist: 2; D1 PAM: -6

Results for Cc1cc(C)cc(OCCn2ccnc2)c1 ?
D1 antagonist: 29; TRHR enhancer: 35*; TRHR agonist: 0; D1 agonist: 2; D1 PAM: -2

How did CCCN(CC(=O)Nc1ccccc1C)C(=O)c1ccc(COc2ccccc2)cc1 do in these assays?
D1 antagonist: -42*; TRHR enhancer: 3; TRHR agonist: 0; D1 agonist: 11; D1 PAM: -1

What do the screens show for `COc1cc(OC)c2ccc(=O)oc2c1C(CCN1CCN(c2ccccc2)CC1)c1ccc(N(C)C)cc1` (configuration not stated)?
D1 antagonist: -74*; TRHR enhancer: 3; TRHR agonist: 0; D1 agonist: 0; D1 PAM: -13

How did Cc1ccc(NC(=O)CN(C)S(=O)(=O)c2cccs2)cc1F do in these assays?
D1 antagonist: -37*; TRHR enhancer: 1; TRHR agonist: 2; D1 agonist: 2; D1 PAM: -3

Results for O=C(Cc1ccc2c(c1)OCCO2)N1CCN(S(=O)(=O)c2cccc(Cl)c2Cl)CC1 ?
D1 antagonist: -28; TRHR enhancer: 0; TRHR agonist: 1; D1 agonist: 13; D1 PAM: -6

Results for Nc1nonc1C(=O)NCCNCc1cc(Br)ccc1OCc1ccccc1F ?
D1 antagonist: -10; TRHR enhancer: 2; TRHR agonist: 0; D1 agonist: 31*; D1 PAM: -8

Compound activity: PubChem, National Center for Advancing Translational Sciences (NCATS)
